# Bioassay records as filed in PubChem.
# ELG1 DNA repair – inhibitors of ELG1-dependent DNA repair in HEK293T cells. AID 504467. Potency, µM (doses to about 46.1 µM), for inactives: at the highest dose activity change, negative = inhibition, hits mostly inhibitors. 330,000 tested, 2.3% active. HEK293T ELG1-luciferase reporter, luminescence, 16 h; DNA damage induced by 5-fluorouridine; also: % is scaled to controls: 0 for no effect and ±100 for the full control effect; nearly all actives have a fitted effect of over 55% in size
#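 Cells (2,000 per well) received 5-fluorouridine plus test compound or DMSO and were incubated 16 hr at 37 °C, 5% CO2. Luciferase activity was read by luminescence 30 min after ONE-Glo addition; signal suppression marked inhibition of damage-induced ELG1 function.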
# KB-V1 cytotox – KB-V1 MDR subline cytotoxicity; KB-V1 MDR cells viability, CellTiter-Glo, 72 h; 400,000 tested, 3.4% active; AID 1347076; Potency, µM (highest dose often 46.1 µM), actives largely listed as cytotoxic; also: % is scaled to controls: 0 for no effect and ±100 for the full control effect; nearly all actives have a fitted effect of over 60% in size
#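 KB-V1 MDR subline cells in DMEM (phenol-red free, 10% FBS) exposed to compounds in qHTS concentration series for 72 h at 37 degrees C. Viability read by CellTiter-Glo luminescence; concentration-effect curves fitted after normalization and correction.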
# MCF10A rereplic – DNA re-replication induction in MCF 10a cells. MCF 10A DNA re-replication, Hoechst nuclear intensity, 48 h. Potency, µM (highest dose often 46.1 µM), for the others: top-dose activity, positive = re-replication, most hits filed as activators. 350,000 tested, 2.9% active; also: % of control where 0% means no effect; nearly all actives have a fitted effect of over 50% in size
# SW480 rerep – induces DNA re-replication in SW480 colon adenocarcinoma cells; 340,000 tested, 1.8% active; AID 624297; SW480 DNA re-replication, Hoechst DNA content imaging, 48 h; Potency, µM (doses to about 46.1 µM), for inactives: at the top dose re-replication activation, hits mostly activators; also: % of control where 0% means no effect; nearly all actives have a fitted effect of over 55% in size
#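 250 cells/well; 23 nL cpd via pin tool; 48 hr, 37 C, 5% CO2; Hoechst 40 min; imager read of total nuclear intensity, ex 405/em 500-530 nm.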
# KB-3-1 cytotox – kills parental KB-3-1 adenocarcinoma cells; KB-3-1 viability, CellTiter-Glo ATP luminescence, 72 h; Potency, µM (titrated, usually from 46.1 µM), actives largely listed as cytotoxic; 400,000 tested, 1.4% active; AID 1347075; also: % is scaled to controls: 0 for no effect and ±100 for the full control effect; nearly all actives have a fitted effect of over 60% in size
#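 Parental KB-3-1 adenocarcinoma cells in phenol-red-free DMEM with 10% FBS were pin-treated with compounds at several concentrations, incubated 72 h at 37 °C, and viability read by CellTiter-Glo luminescence; concentration-effect curves were fitted after normalization.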
# ELG1 FLuc counter – luciferase inhibition in cell-free luciferin readout for ELG1 hits. shares compounds with ELG1 DNA repair. cell-free firefly luciferase luminescence counter-screen, ViewLux. Potency, µM (top dose mostly 46.1 µM), for inactives: at the highest dose activity change, negative = inhibition, hits mostly inhibitors. 350 tested, 3% active; also: % is scaled to controls: 0 for no effect and ±100 for the full control effect
# ELG1-Luc inh – confirmation of human ELG1-dependent DNA repair inhibitors; shares compounds with ELG1 DNA repair; HEK293T ELG1-luciferase levels, luminescence; cells co-treated with 5-fluorouridine; Potency, µM (doses to about 46.1 µM), for the others: at the top dose activity change, negative = inhibition, actives largely listed as inhibitors; 670 tested, 68% active; AID 624248; also: % is scaled to controls: 0 for no effect and ±100 for the full control effect; nearly all actives have a fitted effect of over 55% in size
# ELG1-Luc MMS – inhibits ELG1-dependent repair under MMS stimulation in HEK293T cells | HEK293T luciferase-tagged ELG1 level, MMS stimulated | 670 tested, 53% active | AID 624249 | Potency, µM (series often up to 46.1 µM), for inactives: at the highest dose activity change, negative = inhibition, usual class: inhibitors | shares compounds with ELG1 DNA repair; also: % is scaled to controls: 0 for no effect and ±100 for the full control effect; nearly all actives have a fitted effect of over 60% in size
# ELG1 5-FU – confirmation of ELG1 repair inhibitors: viability with 5FU; Potency, µM (highest dose often 46.1 µM), inactives show at the top dose activity change, negative = viability loss, most hits filed as cytotoxic; cell viability with 5-FU, ELG1-dependent repair; 670 tested, under 10 active; shares compounds with ELG1 DNA repair;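 also: ELG1-luc HEK293T cells cotreated with 5-fluorouridine at 10 µM final; viability measured 16 h after compound addition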
# ELG1 MMS viab – confirmation of ELG1 repair inhibitors: viability with MMS. shares compounds with ELG1 DNA repair. Cell viability with MMS, ELG1-dependent DNA repair. Potency, µM (doses to about 46.1 µM), without a hit: at the top dose activity change, negative = viability loss, most hits filed as cytotoxic. 670 tested, 33% active;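 also: ELG1-luc HEK293T cells co-treated with 10 µM MMS; viability read 16 h after compound addition; % is scaled to controls: 0 for no effect and ±100 for the full control effect; nearly all actives have a fitted effect of over 60% in size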
# Cell viab unstim – counter-screen for ELG1 repair inhibitors: unstimulated cell viability. shares compounds with ELG1 DNA repair. cell viability counter-screen, unstimulated, luminescence. Potency, µM (series often up to 45.9 µM), without a hit: top-dose activity change, negative = loss of viability, usual class: cytotoxic. 900 tested, 8% active. AID 624252;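 also: compound exposure lasted 16 hours before reading; % is scaled to controls: 0 for no effect and ±100 for the full control effect; nearly all actives have a fitted effect of over 55% in size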
# FLuc biochem – firefly luciferase inhibition counter-screen; shares compounds with ELG1 DNA repair; Potency, µM (titrated, usually from 57.5 µM), for inactives: top-dose activity, negative = inhibition, usual class: inhibitors; 350 tested, 10% active; purified firefly luciferase, luminescence counter-screen; also: % is scaled to controls: 0 for no effect and ±100 for the full control effect
# The depositor's hits bear a star; i = inactive; ? = inconclusive; / = not tested or not shown; ! = not confirmed by another sample. The list is not random: actives were taken first. Their share in the collection is about 8.2%. Calls follow the shape of the dose curve; as a rule, active = well fitted curve in the direction sought with a large enough effect; inconclusive = small, poorly fitted or top-dose-only effect, or another doubt; inactive = no such curve, though single readings can be large; an effect the other way counts as inactive or inconclusive. Potency is read from the fitted curve at half-maximal effect.
SMILES,ELG1 DNA repair,KB-V1 cytotox,MCF10A rereplic,SW480 rerep,KB-3-1 cytotox,ELG1 FLuc counter,ELG1-Luc inh,ELG1-Luc MMS,ELG1 5-FU,ELG1 MMS viab,Cell viab unstim,FLuc biochem
CCC(C(=O)Nc1ccc(C)c(Cl)c1)n1c(=O)c(-c2ccccc2NC(C)=O)nc2ccccc21 (centres undefined),/,?,/,/,i,/,/,/,/,/,/,/
FC(F)(F)c1ccccc1Cc1c(-c2cccc(Br)c2)nc2ccc(Br)cn12,/,i,/,/,i,/,/,/,/,/,/,/
O=C1CCc2cc(NS(=O)(=O)c3ccccc3)cc3c2N1CCC3,?,i,?,0%,i,14%,/,/,/,/,6%,0%
Cc1cc(NC(=O)c2cnn3c(C(F)(F)F)cc(-c4ccccc4)nc23)no1,7.3µM*,i,13%,15%,i,98%,5µM*,?,10%,?,?,-4%
C[C@H](CO)N1C[C@H](C)[C@@H](CN(C)C(=O)Nc2ccc(C(F)(F)F)cc2)Oc2c(NC(=O)Nc3ccccc3)cccc2C1=O,0.52µM*,i,?,18%,?,-11%,6.3µM*,-13%,?,-7%,?,?
N#Cc1ccsc1NC(=O)CSc1nncs1,?,i,5%,-6%,i,/,/,/,/,/,-16%,/
CN1c2ccccc2C(=O)NC1c1ccc(Cl)cc1 (centres undefined),?,i,2%,37%,i,/,/,/,/,/,/,/
COc1ccc(N2C(=O)C3CC(C)=C(C)CC3C2=O)c(OC)c1 (centres undefined),17%,i,-3%,9%,i,/,/,/,/,/,/,/
COc1ccc(-c2cn(Cc3ccc(C(=O)c4ccccc4)cc3)nn2)cc1,?,2.6µM*!,2.6µM*,?,4.1µM*!,/,/,/,/,/,?,/
COc1cc(NC(=O)C2CCCN(c3ncnc4c3nc3n4CCCCC3)C2)cc(OC)c1OC (centres undefined),1.8µM*,i,7%,?,i,9%,4.5µM*,9%,?,7%,0%,1%
Cc1ccc(-c2ccc(=O)n(CCC(=O)N3CCN(c4cccc(C)c4)C(C)C3)n2)cc1 (centres undefined),?,i,-5%,-7%,i,/,/,/,/,/,/,/
O=C(Nc1cccc(NC(=O)c2cccc([N+](=O)[O-])c2)n1)c1cccc([N+](=O)[O-])c1,2.1µM*,i,0%,-6%,i,/,?,6%,-4%,?,?,/
Cc1ccc2nc3c(cc2c1)CN(Cc1ccco1)C(=NCC1CCCO1)S3 (centres undefined),?,?,16%,?,?,/,/,/,/,/,/,/
